# Pf apPOL inh: Pf-apPOL inhibitors, biochemical, fluorescence. Plasmodium falciparum apicoplast DNA polymerase (apPOL). Recombinant Pf-apPOL, molecular beacon fluorescence, 1.5 h. inhibition, % at 10 µM. 210,000 compounds, 0.25% hits. AID 1794808, 2022
# mHTT-CaM PPI inh: mutant huntingtin-calmodulin interaction inhibitors – biochemical, AlphaScreen, primary screen. P42858. AlphaScreen His-mHTT/GST-CaM binding, luminescence. inhibition, % at 15 µM. 190,000 compounds, 3.6% hits. AID 1671202, 2021
# Numbers stand for hits; – = inactive; · = no result given. In the library only some 3.6% were active in any assay of this set; here they are far more common. Cut-off read from the data, not from the text of the source: active = inhibition above about 50%; inactive = the rest.
SMILES,Pf apPOL inh,mHTT-CaM PPI inh
CCC1Oc2ccc(Cl)cc2N(CC(=O)NC2CCCCCCC2)C1=O (centres undefined),–,–
COc1c(C(=O)NCc2ccc3c(c2)OCO3)sc2cc(Cl)ccc12,–,–
COCCN=C1Nc2ccccc2NC12CCCN(C(=O)c1ccccc1C)C2 (centres undefined),–,–
Cc1ccccc1CC(=O)N1CCc2cn(C)c3cccc(c23)C1,–,–
CCCCCCNC(=O)C1CCCN(c2ncc(-c3cccc(F)c3)cn2)C1 (centres undefined),–,–
COCCCN1COc2ccc3c(=O)c(-c4ccccc4OC)c(C(F)(F)F)oc3c2C1,–,–
CC(=O)N(C)c1ccc(N=C2C(=O)Nc3cc(Br)c(C)cc32)cc1,–,–
COc1ccc(NC(=O)C2CC(=O)N(CCc3c[nH]c4ccc(OC)cc34)C2)cc1 (centres undefined),–,–
CC(=O)N1CCN(C(=O)c2cccnc2N2CCNC(c3ccccc3)C2)CC1 (centres undefined),–,–
COc1cc(/C=C2/C(=O)N(c3ccccc3)N=C2C)cc([N+](=O)[O-])c1O,–,57
COCCNC(=O)N1CCc2[nH]nc(-c3ccccc3)c2C1,–,–
O=C(Oc1ccc2c(c1)OC(=CC1=Cc3ccccc3OC1)C2=O)c1cccs1,–,78.7
C=C(C)COc1ccc2c(c1)OC(=Cc1ccc(OC)c(OC)c1)C2=O,–,–
Cc1ccc(C(=O)Nc2ccc3c(c2)Sc2ncccc2C(=O)N3C)cc1,–,–
C=CCSc1nnc2c(n1)OC(c1cc3c(cc1[N+](=O)[O-])OCO3)Nc1ccccc1-2 (centres undefined),–,93
O=C(Cc1c[nH]c2ncccc12)NCc1ccc(C(F)(F)F)cc1,86,–
Cc1ccc(NC(=O)Cn2ccc3c(=O)[nH]ccc32)c(C)c1,–,–
CCC1CN(C(=O)Nc2ccc(OC)c(OC)c2)c2cc(C)ccc2O1 (centres undefined),–,–
CC(Nc1ccc(Cl)cc1N)c1ccccc1 (centres undefined),–,98.4
COc1ccc(NC(=O)C2CC(=O)NC(Nc3nc(C)c4ccccc4n3)=N2)cc1 (centres undefined),–,–
CC(C)(C)Nc1nc(Cl)nc(Nc2cccc([N+](=O)[O-])c2)n1,–,–
O=C(Nc1cc(-c2ccccn2)no1)C1CCCCC1,–,–
O=C(NCc1ccc(F)cc1)N1CC2CCCN2c2ccccc21 (centres undefined),–,77
CCOc1cccc(CN2CCC(C(=O)NCCc3ccccc3)CC2)c1O,–,–
COc1ccc(C2=N/C(=C\c3ccccc3C(F)(F)F)C(=O)O2)c(Cl)c1,–,–
SMILES,Pf apPOL inh,mHTT-CaM PPI inh
Cc1cc(C)n(-c2cc(N3CCCC(C(=O)Nc4cc(C)on4)C3)ncn2)n1 (centres undefined),–,–
COCCN1COc2ccc3c(c2C1)OC(=Cc1ccc(OC)c(OC)c1)C3=O,–,–
COc1ccc(CC(=O)N2CC3CC2CC3NC(=O)c2cccs2)cc1Cl (centres undefined),–,–
CCOc1cc(/C=C(\C#N)c2[nH]nc(N)c2C#N)ccc1O,–,73
COc1ccc(CCNC(=O)Cc2ccc(OC)c(OC)c2)cc1OC,–,·
COc1ccc(-c2[nH]n(-c3nc4ccccc4s3)c(=O)c2C=NCC2CCCO2)cc1 (centres undefined),–,–
COc1ccc(CNC(=O)C2CC(=O)N(CCc3c[nH]c4ccc(Cl)cc34)C2)cc1 (centres undefined),–,74
CCOc1ccc(NC(=O)N2CC3CC2CC3NC(=O)c2ccccc2)cc1 (centres undefined),–,–
Nc1c(Cl)cc(Cl)cc1[N+](=O)[O-],–,–
COc1ccc(-c2nc3cccnc3n2C2CCN(C(=O)c3ccc(C)s3)C2)cc1 (centres undefined),–,65.0
CCOc1ccccc1C1N(c2ccc(F)cc2)C(=O)C2CCCN21 (centres undefined),–,–
Cc1cccc(N2CCN(C/C=C/c3ccccc3[N+](=O)[O-])CC2)c1C,–,66
O=C(c1cc2ccccc2[nH]1)N1CCN(Cc2csc(-c3ccccc3)n2)CC1,–,66
Cc1cc2[nH]c(C(=O)Nc3c(F)cccc3F)c(CN3CCOCC3)c2s1,–,54.2
C=CCSc1nnc2c(n1)OC(c1ccc(OCC)cc1)N(C(C)=O)c1ccccc1-2 (centres undefined),–,55
Cc1cc(-c2nnc(NC(=O)C(C)(C)Oc3ccc(Cl)cc3)o2)c(C)o1,–,98
Cc1cccc(Nc2nccc(C3CCCN(C(=O)Cc4cccs4)C3)n2)c1 (centres undefined),–,63
CC(C)c1ccc(OCC(=O)N(C)c2ccccc2)cc1,–,–
O=C(Cc1ccc(F)cc1)NCC1CC(=O)N(Cc2ccc(F)cc2)C1 (centres undefined),–,–
COc1ccc(CNc2ccc(F)c(Cl)c2)cc1C,–,–
CCOc1ccc2c(c1)OC(=Cc1ccc3c(c1)OCO3)C2=O,–,–
CNC(=O)c1cc(C)nc2ccc(F)cc12,–,–
CSc1cccc(NC(=O)C2CCN(c3ccncc3)CC2)c1,–,–
Cn1c(C(=O)NCc2ccccc2)cc2c1CCN(Cc1ccccc1)C2,–,63
COc1cccc(CNC(=O)c2c(C)oc3ccn(C)c(=O)c23)c1,–,–
SMILES,Pf apPOL inh,mHTT-CaM PPI inh
Fc1cccc(-c2nc(-c3ccc4nncn4c3)no2)c1,–,–
COc1ccc(Cl)cc1NC(=O)N1CC2CC1C(=O)O2 (centres undefined),–,–
Brc1cccc(-c2noc(CSc3nccn3-c3ccccc3)n2)c1,–,63.4
O=C1OC(c2ccc(F)cc2)=N/C1=C\c1ccccc1,–,–
COc1ccc(C(=O)Nc2c3c(nn2-c2ccccc2C)CS(=O)(=O)C3)cc1OC,–,–
O=C1NN(c2ccc(Cl)c(Cl)c2)C(=O)/C1=C/c1ccc(-c2ccccc2C(=O)O)o1,–,51
Cc1cc(NS(=O)(=O)c2ccc(C(C)(C)C)cc2)no1,–,–
Cc1cc(C)c2sc(N(CCN(C)C)C(=O)c3ccccc3[N+](=O)[O-])nc2c1,–,84
COc1cccc(C(=O)COC(=O)Cc2ccc(OC)c(Br)c2)c1,–,–
O=C1N=C(c2ccccc2)S/C1=C\c1cccs1,–,62.0
COc1ccc(OCc2noc(CNC(=O)c3cc(C)on3)n2)cc1,–,–
Cc1ccc(S(=O)(=O)N2CCC(c3noc(-c4ccc(Cl)cc4)n3)CC2)cc1F,–,–
Cc1nnc(SCC(=O)c2ccc3c(c2)OCO3)s1,–,–
Cc1ccc(C(=O)Nc2nnc3ccccn23)s1,–,91
O=C(c1cccs1)N1CCn2c(nnc2-c2ccccc2)C1,–,–
Cc1noc(C)c1C1CCCN1Cc1cccc(Br)c1 (centres undefined),–,–
O=C(NC(Nc1cccc([N+](=O)[O-])c1)C(Cl)(Cl)Cl)c1ccccc1[N+](=O)[O-] (centres undefined),–,–
COc1ccc2c(c1)OC(=Cc1ccccc1)C2=O,–,–
Cc1cc(-c2nnc(NC(=O)c3ccc(S(=O)(=O)N(C)C)cc3)o2)c(C)o1,–,58
COc1cc2c(cc1OC)/C(=C/c1cc(OC)c(OC)c(OC)c1)C(=O)N2,·,–
CC(=O)N1CCC(n2c(C)nc(C(=O)NCc3cccs3)c2C)CC1,–,–
O=C1c2ccccc2C(=O)c2c1oc1c3c(ccc21)OCN(C1CCCCC1)C3,–,83.9
Cc1cccc(-n2nc(C)c(C(=O)NCc3ccccn3)c2C(C)C)c1,–,–
